IMPase cell inh: cell-permeable inhibitors of inositol monophosphatase (IMPase). P97697. CHO-M1 cells, IP1 accumulation, HTRF TR-FRET ratio. inhibition (IP1 accumulation), % at 46.1 µM. 120,000 tested, under 10 active. AID 901; active = well fitted curve in the direction sought with a large enough effect in the signal ratio, not every such curve was filed as active; inconclusive = small, poorly fitted or top-dose-only effect, or a change in a side signal; inactive = no such curve, though single readings can be large or run the other way; the % refers to the signal ratio;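 also: cells stimulated with carbachol in lithium chloride buffer; plate controls were DMSO basal wells for no effect and reference inhibitor wells for full effect; higher means more IMPase inhibition seen as more IP1 and lower FRET ratio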
Target sequence (P97697 whole entry, looked up): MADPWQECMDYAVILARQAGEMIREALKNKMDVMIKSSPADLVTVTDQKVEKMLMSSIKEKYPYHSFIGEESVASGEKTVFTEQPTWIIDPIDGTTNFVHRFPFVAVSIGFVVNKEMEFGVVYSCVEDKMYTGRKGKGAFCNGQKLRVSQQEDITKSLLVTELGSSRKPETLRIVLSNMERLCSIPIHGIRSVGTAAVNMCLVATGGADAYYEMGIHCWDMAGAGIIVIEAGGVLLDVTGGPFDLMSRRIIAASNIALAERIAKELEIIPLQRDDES
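Elevated IP1 in lysates lowers TR-FRET signal (665/620 ratio and 620 channel reported). Cells were CHO-M1, given carbachol (50 uM as added) plus 50mM LiCl, pH 7.4, 30 min, 37C; compounds titrated up to 46 uM; AC50 by Hill equation.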
ALDH1A1 block: ALDH1A1 (human) enzyme inhibition | P00352 | Purified ALDH1A1, NADH fluorescence, propionaldehyde substrate | Potency, µM (doses to about 75.3 µM), inactives show at the highest dose activity, negative = inhibition, most hits filed as inhibitors | hit rate 7.3% among 220,000 | AID 1030; active = well fitted inhibition curve with a large enough effect, not every such curve was filed as active; inconclusive = small, poorly fitted or top-dose-only effect, or another doubt; inactive = no such curve, though single readings can be large or run the other way;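 also: potency is read from the fitted curve at half-maximal effect; plate controls were no enzyme wells and a reference inhibitor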
HttQ103 aggreg: reduces HttQ103-GFP aggregates in PC12 cells | PC12 HttQ103-GFP aggregates, Acumen cytometry, 40 h | AID 1688 | Potency, µM (doses to about 46.1 µM), for the others: at the highest dose activity change, negative = inhibition, hits mostly inhibitors | hit rate 1.1% among 220,000; also: potency is read from the fitted curve at half-maximal effect; % is scaled to controls: 0 for no effect and ±100 for the full control effect; nearly all actives have a fitted effect of over 60% in size
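Aggregate formation scored by laser-scanning cytometer (488 excitation, 500–530 emission) in lysed PC12 cells expressing Q103-GFP after 100 nM tebufenozide induction; library tested in dose series, with ATPLite reagent added in the multiplex.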
HPGD inh: HPGD (human) dehydrogenase inhibition; purified HPGD, NADH fluorescence kinetic, PGE2 substrate; Potency, µM, without a hit: at the top dose activity change, negative = inhibition, hits mostly inhibitors; hit rate 4.3% among 150,000; AID 894; active = well fitted inhibition curve with a large enough effect, not every such curve was filed as active; inconclusive = small, poorly fitted or top-dose-only effect, or another doubt; inactive = no such curve, though single readings can be large or run the other way; also: potency is read from the fitted curve at half-maximal effect; % is scaled to controls: 0 for no effect and ±100 for the full control effect
Target sequence (P15428 whole entry, looked up): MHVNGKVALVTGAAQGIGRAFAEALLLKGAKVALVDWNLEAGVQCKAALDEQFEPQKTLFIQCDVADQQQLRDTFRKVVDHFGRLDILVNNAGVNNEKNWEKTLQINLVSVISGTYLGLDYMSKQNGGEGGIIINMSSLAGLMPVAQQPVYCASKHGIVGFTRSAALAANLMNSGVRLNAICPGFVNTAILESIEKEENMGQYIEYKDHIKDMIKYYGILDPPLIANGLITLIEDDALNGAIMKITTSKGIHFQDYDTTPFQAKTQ
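NADH formation kinetics: reaction with 30 uM PGE2 and 1 mM NAD+ (final), 20 nM enzyme, Tris-HCl pH 8 with Tween 20, after 15 min compound preincubation at room temperature. Fluorescence change, last versus first of five reads.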
IMPase Li inh: IMPase inhibition in cells with lithium potentiation; hit rate 0.35% among 210,000; CHO-M1 cells, IP1 TR-FRET (IP-One), carbachol + lithium; AID 1457; Potency, µM (series often up to 59.4 µM), for the others: top-dose activity, negative = IMPase inhibition, usual class: inhibitors;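 also: IP1 builds up when IMPase is blocked and the TR-FRET signal falls; potency is read from the fitted curve at half-maximal effect; plate controls were basal vehicle for no effect and high inhibitor control for full effect; nearly all actives have a fitted effect of over 50% in size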
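CHO cells stably expressing M1 receptor (2000/well) were cultured 16–30 h, then exposed to compounds with a small lithium addition for 30 min at 37C. IP1 was measured by TR-FRET competition; AC50 from Hill fits.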
HTT ATP protect: cytoprotection in Huntington HTT-Q103 PC12 cell model. hit rate 0.14% among 230,000. PC12 HTT-Q103 induced, cytoprotection, ATP luminescence, 40 h. AID 1471. Potency, µM (top dose mostly 56.4 µM), without a hit: cytoprotection (ATP increase), most hits filed as activators; also: potency is read from the fitted curve at half-maximal effect; % of control where 0% means no effect; nearly all actives have a fitted effect of over 45% in size
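Quantitative HTS on tebufenozide-induced (100 nM) PC12 cells expressing HTTQ103 exon 1–GFP; compounds tested as a concentration series; survival measured via cellular ATP.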
The depositor's hits bear a star; ? = inconclusive; . = no result given; [ ] = remark or other dose. Only some compounds are listed: those with a hit (about 9.4% of all), similar ones and a draw of the others. Unless noted, calls follow the shape of the dose curve; as a rule, active = well fitted curve in the direction sought with a large enough effect; inconclusive = small, poorly fitted or top-dose-only effect, or another doubt; inactive = no such curve, though single readings can be large; an effect the other way counts as inactive or inconclusive.

SMILES	IMPase cell inh	ALDH1A1 block	HttQ103 aggreg	HPGD inh	IMPase Li inh	HTT ATP protect
CCN(CC)S(=O)(=O)c1ccc(-c2nnc(SCC(=O)c3ccc(OC)cc3)o2)cc1	5	0.35µM*	?	-7%	-20%[38.3 µM]	1%
CN(C)C(=O)c1cc(C(=O)c2ccccc2Cl)c[nH]1	.	7.9µM*	10%	.	16%	16%[10 µM]
O=C1c2c([N+](=O)[O-])cc([N+](=O)[O-])cc2S(=O)N1Cc1ccccc1 (stereo not drawn)	.	3.5µM*	11%	.	-14%	-42%
Cc1cc(C(=O)CSc2nnc(N)s2)c(C)n1Cc1ccco1	.	-7%	-21%	.	-8%	-135%
CC(=O)c1cc2c(cc1NC(=O)CN1CCCCCCC1)OCO2	9	10µM*	-16%	-10%	7%	1%[10 µM]
CCOC(=O)C1=C(CC)Nc2ccccc2N=C1NC(=O)c1ccc(S(=O)(=O)N2CCCC2)cc1	.	14µM*	-2%	.	16%	-5%
Cc1cccc2c1N(CCOc1ccccc1Cl)C(=O)C2=O	4	1%	-7%	-20%	-6%	-57%[10 µM]
COc1cc(OC)c(OC)cc1/C=N/NC(=O)CCc1c(C)n[nH]c1C	.	.	-23%[9.22 µM]	.	.	-2%[10 µM]
Cc1cccc(C)c1N1CCN(C(=O)N2CCOCC2)CC1	.	11µM*	-12%[9.22 µM]	.	18%	2%[10 µM]
COc1ccc(C(=O)CSc2nnc(-c3ccco3)c(-c3ccco3)n2)cc1	.	4µM*	.	.	12%	.
Cc1ccc(/C=C2\SC(=S)N(C3CCS(=O)(=O)C3)C2=O)o1 (stereo not drawn)	.	?	-15%	.	8%	?
CCOC(=O)c1cc2occc2n1Cc1c(F)cccc1Cl	12	?	-8%	-16%	11%[38.3 µM]	0%
C/C(CC(=O)Nc1cc(C)ccn1)=N\NC(=O)c1ccccc1C	.	?	-11%[9.22 µM]	.	9%	15%[10 µM]
CC(C)(C)C(=O)NC(c1ccc(Cl)cc1)[C@]1(C)C[C@H]1C1CCCCC1 (stereo partly drawn)	.	?	.	-15%	-3%	?
CC(=O)N1CCC2(CC1)CCN(C(=O)Nc1cccc(F)c1)CC2	.	13µM*	.	-9%	2%	18%
O=[N+]([O-])c1cc(/C=N/N/C(=N/c2ccccn2)c2ccccn2)ccc1O	.	-5%	?	.	2%	2%[10 µM]
CCSc1ccccc1C(=O)N1CCN(c2ccc([N+](=O)[O-])cc2)CC1	.	14µM*	13%[9.22 µM]	.	16%	8%[10 µM]
O=C(NCCCCc1ccccc1)c1ccc(Br)o1	16	-2%	-27%	14µM*	9%	-13%[10 µM]
COc1ccccc1NC(=O)NC1(C(=O)N2CCCCCC2)CCCCC1	7	7.1µM*	-10%	-4%	13%	0%[10 µM]
CCS(=O)(=O)c1ccc2c(c1)N(S(C)(=O)=O)CC(C(=O)NN)O2 (stereo not drawn)	.	0.56µM*	6%	.	5%	.
CCc1ccc(C(=O)C(C)CN2CCCCC2)cc1 (stereo not drawn)	.	.	-8%	.	.	-25%
CC(C)c1ccc(NC(=O)C(c2ccccc2)N(Cc2ccco2)C(=O)CC2NC(=O)NC2=O)cc1 (stereo not drawn)	.	7.9µM*	21%	.	-4%	-37%
Cc1nn(-c2cccc(Cl)c2)c2c1C(c1ccncc1)C(C#N)=C(N)O2 (stereo not drawn)	9	10µM*	?	-12%	25%[38.3 µM]	12%
COCCN1C(=O)CC(NNC(=O)c2ccc(S(=O)(=O)N3CCCC3)cc2)C1=O (stereo not drawn)	.	-12%	1%[9.22 µM]	.	-5%	15%[10 µM]
CCN(CC)c1ccc(/C=N/NC(=O)c2ccco2)cc1	.	10µM*	?	-29%	13%	-29%[10 µM]
SMILES	IMPase cell inh	ALDH1A1 block	HttQ103 aggreg	HPGD inh	IMPase Li inh	HTT ATP protect
CCOC(=O)c1sc(NC(=O)C2CC=CCC2C(=O)O)nc1C (stereo not drawn)	-16	0.13µM*	-2%	-15%	4%[38.3 µM]	22%
CCCCC(=O)Nc1cccc(NC(=S)NC(=O)C(C)C)c1	1	-1%	1%	-5%	4%	6%[10 µM]
O=C(CSc1ccc(Cl)cc1)NCc1ccco1	.	-9%	2%[9.22 µM]	.	2%	-9%[10 µM]
O=[n+]1c2c(n([O-])c3cc(Br)ccc31)CCCC2	5	-6%	-8%	-10%	-12%	8%[10 µM]
CC(=O)Cn1ncc(Br)c(Br)c1=O	.	3.5µM*	12%[9.22 µM]	.	-21%	-49%
CCNC(=O)c1c(NC(=O)C2COc3ccccc3O2)sc2c1CCCC2 (stereo not drawn)	0	7%	-16%	-4%	5%[38.3 µM]	-40%
Cn1c(=O)n(C)c2cc(NS(=O)(=O)c3ccc(F)cc3)c(NCc3ccccc3)cc21	3	.	.	.	.	.
Cn1c(NC(=O)Cc2cccc3ccccc23)cc(=O)n(C)c1=O	.	14µM*	6%	.	-1%	-39%
O=C(c1cc2nc(-c3ccc(F)cc3)cc(C(F)(F)F)n2n1)N1CCCC1	1	6%	-15%	3.5µM*	2%[38.3 µM]	-8%[10 µM]
CCCCCSc1nnc(-c2ccccc2NC(C)=O)c(=O)[nH]1	.	9%	7%	.	-7%	2.8µM*
N#Cc1nc(-c2ccco2)oc1NCCCN1CCOCC1	-5	?	-1%	?	14%[38.3 µM]	-22%
FC(F)(F)c1cc(CN2CC[C@@]3(CCCNC3)C2)cc(C(F)(F)F)c1	.	1%	.	-3%	23%	-32%
COc1ccc(CCNC2=C(Cl)C(=O)N(CCc3ccc(OC)c(OC)c3)C2=O)cc1OC	7	-5%	-5%	-22%	28%[38.3 µM]	-60%
O=C(CSc1nnc(-c2ccco2)n1Cc1ccccc1)OC1CCCCC1	0	?	32µM*	25µM*	1%[38.3 µM]	13%
Clc1cc(Sc2ccc(Br)cc2)nnc1-c1ccccc1	4	1µM*	-26%	-21%	18%[38.3 µM]	-44%
CSc1ccccc1NS(=O)(=O)c1ccccc1	1	8.9µM*	-8%	-8%	-7%[38.3 µM]	-8%
COc1cccc([C@@H]2Oc3ccc(OC)cc3C[C@H]2OC(=O)N[C@H]2CCCc3ccccc32)c1	.	?	.	-7%	22%	11%
O=C(Nc1ccc2c(c1)OCCO2)C1CCN(C(=O)c2ccc([N+](=O)[O-])cc2)CC1	.	-6%	8%	.	15%	-36%
C/C(=N\NC(=O)c1ccc(CN2CCc3ccccc3C2)cc1)c1ccccc1O	.	?	10µM*	.	1%	-171%
COC1/C=C/OC2(C)Oc3c(C)c(O)c4c(O)c(c(/C=N/N5CCN(C)CC5)c(O)c4c3C2=O)NC(=O)/C(C)=C/C=C/C(C)C(O)C(C)C(O)C(C)C(OC(C)=O)C1C (stereo not drawn)	?	-2%	.	-16%	19%	25%[1.9 µM]
COCCOC(=O)c1c(C)nc(SCC(=O)Nc2ccc(OC)cc2)c(C#N)c1-c1ccco1	5	?	2%	-18%	15%[38.3 µM]	-20%
O=C(NCC1CCN(S(=O)(=O)c2ccccc2)CC1)Nc1ccc(F)cc1	.	?	23%[9.22 µM]	.	.	9%[10 µM]
N[C@@](CCc1ccccc1)(C(=O)O)c1ccccc1	.	3%[13.5 µM]	.	-5%	2%	-20%[10 µM]

Source: PubChem BioAssay (National Center for Advancing Translational Sciences (NCATS))
